CHX counter – affects cycloheximide protein synthesis inhibition readout, counter-screen. max response, %. AID 2314. cell reporter, cycloheximide protein synthesis inhibition counterscreen. actives 12% (n = 300,000); in the data active = max response mostly above about 13%, no sharp cut-off; inactive = mostly below about 14%; also: read at 38.3 µM for the half of the compounds with a filed dose; 0% is about no effect
Lassa entry inh – inhibitors of Lassa virus binding or cell entry; Lassa virus pseudotype entry inhibition, cell reporter; Potency, µM (top dose mostly 37.9 µM), without a hit: at the top dose activity change, negative = inhibition, hits mostly inhibitors; actives 1.2% (n = 300,000); AID 540256; calls by dose curve; tested in HEK293 cells; also: potency is read from the fitted curve at half-maximal effect; % is scaled to controls: 0 for no effect and ±100 for the full control effect; nearly all actives have a fitted effect of over 50% in size
Shiga toxin inh – blocks Shiga toxin action in Vero cells; Vero cells, Shiga toxin protein synthesis inhibition reporter; inhibition, % at 38.7 µM; actives 9.2% (n = 290,000); in the data active = inhibition mostly above about 28%, no sharp cut-off; inactive = mostly below about 43%; also: 0% is about no effect
MARV entry inh – inhibitors of Marburg virus binding or cell entry; Potency, µM (top dose mostly 37.8 µM), inactives show at the top dose activity change, negative = inhibition, usual class: inhibitors; actives 1.8% (n = 300,000); Marburg virus pseudotyped entry inhibition, cell reporter; calls by dose curve; tested in HEK293 cells; also: potency is read from the fitted curve at half-maximal effect; % is scaled to controls: 0 for no effect and ±100 for the full control effect
* = called active by the depositor; ? = inconclusive; nt = not tested or not shown; [ ] = remark or other dose. In the library only some 12% were active in any assay of this set; here they are far more common.

SMILES	CHX counter	Lassa entry inh	Shiga toxin inh	MARV entry inh
Cc1cc(C)n2nc(N)c(N=Nc3cccc(Cl)c3)c2n1	7.6	?	16.5	?
Cc1ccc(NC(=O)c2cccc(S(=O)(=O)N3CCN(C)CC3)c2)cc1F	0.9	-0.7%[46.1 µM]	9.5	?
Cc1ccc(-c2nnc(SCC#CCOC(=O)c3cccs3)o2)cc1	8.6*	7.9%	39.0	?
C=CCN1C(=O)N(c2ccccc2)C(=O)C1CC(=O)Nc1ccc(OC)cc1 (stereo not drawn)	4.5	7.6%	nt	0.0%
Cc1ccc(-c2noc(CN3CCOCC3)n2)cc1	38.8*	?	76.5*	-6.6%
COc1cccc(C2=NOC(C(=O)N3CCOCC3)C2)c1 (stereo not drawn)	62.7*	?	141.4*	?
Oc1oc(-c2ccccc2)nc1C=NCc1ccncc1	-2.0	10.1%	1.6	-25.2%
COc1ccc(NC(=O)C2Cc3ccccc3O/C2=N\O)cc1 (stereo not drawn)	50.9*	10.3%[46.1 µM]	113.5*	15.1%[46.1 µM]
Clc1ccc(Nc2ccc(Cl)nn2)cc1	12.7	14.5%	47.8*	-0.8%[14.2 µM]
CC(=O)Nc1ccc(N2CCCC(C)C2)c([N+](=O)[O-])c1 (stereo not drawn)	-9.0	-0.5%	-7.6	5.1%
COc1cccc(NC(=O)c2sc3nc(C)c(C(=O)Nc4ccc(C)cc4C)c(-c4cccs4)c3c2N)c1	nt	?	nt	2.3%[46.1 µM]
Cn1/c(=N/NC(=O)c2ccccc2F)sc2ccccc21	35.3*	?	78.6*	?
CCc1ccc(OC(=O)c2ccn(CC)n2)cc1	39.8*	?	150.5*	3.0%
O=C(NNC(=O)C1CC=CCC1)c1cccc(Br)c1 (stereo not drawn)	nt	7.5%	nt	-18.9%
CCOc1ccc(NC(=O)c2cc(S(=O)(=O)N3CCCCCC3)cn2C)cc1	nt	15.1%[46.1 µM]	nt	nt
O=S(=O)(NC1CCCC1)c1ccc(S(=O)(=O)N2CCCN(Cc3ccccc3)C2)cc1	-4.8	?	1.8	5.8µM*
COCC(C)n1c(C)cc(C(=O)CSc2nnc(-c3ccco3)o2)c1C (stereo not drawn)	nt	5.9%[46.1 µM]	nt	-25.0%[46.1 µM]
CCOc1ccc2nc(NC(=O)/C=C/c3ccc4c(c3)OCO4)sc2c1	-1.9	-1.5%	-11.4	0.2%
O=C(c1cc2cc(Br)ccc2s1)N1CCOCC1	21.2*	?	31.5	-1.4%[46.1 µM]
Cc1ccc(NS(=O)(=O)N2CCCCC2)cc1	nt	10.9%[46.1 µM]	nt	-12.5%[46.1 µM]
CCN(CC)CCCN(c1ccccc1)C1Cc2ccccc2C1	nt	?	nt	6.51µM*
Fc1ccccc1COc1ccc2ccccc2c1CNc1nn[nH]n1	7.5	-9.3%[46.1 µM]	23.4	-29.3%[46.1 µM]
[O-]/C(=C(\C(=S)Nc1cccc2ccccc12)[n+]1ccccc1)c1cccs1	19.2*	-15.8%	31.6	16.8%[46.1 µM]
CN(C(=O)c1ccccc1OCc1ccc(Cl)cc1)c1ccccc1	0.7	?	-19.4	?
COc1nc(-c2ccccc2)cc(-c2ccc(OC)c(OC)c2)n1	20.7	-19.1%	55.8*	?
SMILES	CHX counter	Lassa entry inh	Shiga toxin inh	MARV entry inh
C/C(=N\NC(=O)c1cnccn1)c1ccc([N+](=O)[O-])cc1	20.0*	8.5%	9.7	-0.1%[46.1 µM]
CCOc1ccc(NC(=O)C(C)Sc2nnc(C)n2C)cc1 (stereo not drawn)	-1.7	nt	15.4	nt
CN(C)S(=O)(=O)c1ccc(C(=O)NCc2ccco2)cc1	1.5	-5.0%[46.1 µM]	-16.5	-2.1%[46.1 µM]
O=C(NCCc1ccc(C(F)(F)F)cc1)C1CCC(=O)N(CCc2cccc(F)c2)C1 (stereo not drawn)	16.4*	13.8%	11.2	6.1%
COc1ccc(-c2cc(C(=O)N3CCN(S(=O)(=O)c4ccccc4)CC3)[nH]n2)cc1	5.9*	nt	19.9	nt
O=C(NCCN1CCNCC1)c1ccccn1	13.7	1.0%	100.5*	-3.4%
Clc1ccc(-c2noc(CN3CCCC3)n2)cc1	37.5*	11.5%	64.6*	?
CCN(CC)S(=O)(=O)c1ccc(-c2nnc(SCC(=O)Nc3nc(C)cs3)o2)cc1	-2.2	-0.5%	-25.6	7.7%
O=C(N/N=C/C=C\c1cccc([N+](=O)[O-])c1)c1ccccn1	6.5	nt	-7.5	nt
Cc1nnc(SCC(=O)Nc2nsc(-c3ccccc3)n2)s1	15.5*	?	29.6	-3.9%
O=C(NCc1nc2ccccc2[nH]1)C1=C[C@H](C2CC2)C[C@H](OCc2ccc(CO)cc2)O1	0.8	nt	9.2	nt
COc1cccc(NC(=O)NC2(C(F)(F)F)Oc3ccccc3O2)c1	44.5*	-18.9%	65.9*	8.2µM*
O=C(NCCc1ccccc1)c1ccccc1F	35.5*	?	108.8*	?
O=C(CN1CCCC1)Nc1ccc(-c2nc3cc(NC(=O)CN4CCCC4)ccc3o2)cc1	33.3*	?	72.8*	?
O=C(CSC(=S)N1CCSCC1)c1ccc(Cl)cc1	39.0*	nt	82.2*	?
Cc1cc(C)cc(C(=O)Nc2nc3ccccc3[nH]2)c1	35.3*	?	120.6*	?
Cc1ccc(Nc2nc3nonc3[nH]c2=O)cc1C	35.8*	9.4%	108.3*	?
COc1ccc(NC(=S)NCc2ccc3c(c2)OCO3)cc1	15.2	-12.8%[46.1 µM]	24.6	12.9%[46.1 µM]
CCOc1ccccc1C1CC(=O)Nc2cc(C)c(C)cc21 (stereo not drawn)	-4.5	nt	nt	nt
Cc1cc(-c2nc3ccccc3s2)ccc1N	nt	3.55µM*	nt	?
C=CCc1ccc(OCCOc2cccc3ccc(C)nc23)c(OC)c1	30.3*	-9.1%	59.0*	?
Cc1cc(C(=O)CSc2nnc(-c3ccco3)o2)c(C)n1Cc1ccco1	30.7*	1.5%	96.3*	-18.0%
CCc1ccc(CNC(=O)CN2C(=O)c3cccnc3Oc3ccc(Cl)cc32)cc1	nt	-8.9%[46.1 µM]	nt	nt
CCCC[S@@](=N)(=O)CC[C@@H](N)C(=O)O	nt	nt	nt	7.4%
O=C(c1cccn2c(=O)c3cc4ccccc4cc3nc12)N1CCN(c2ccccc2)CC1	22.7*	nt	34.9*	0.2%
SMILES	CHX counter	Lassa entry inh	Shiga toxin inh	MARV entry inh
Cc1ccc2c(c1)[nH]c1c(=O)n(Cc3ccco3)cnc12	20.6*	nt	34.8	nt
CN(C)Cc1c(-c2ccc(Cl)cc2)nc2ccccn12	45.2*	8.9%[46.1 µM]	126.2*	?
CC(=O)c1c[nH]c(C(=O)NCc2cccc(C(F)(F)F)c2)c1	-0.8	nt	-4.0	nt
COc1cccc(OC)c1C(=O)Nc1ccc(N2CCN(S(C)(=O)=O)CC2)cc1	-1.2	-2.6%	8.2	7.4%
C#CCn1c(=NC(=O)c2cccs2)sc2cccc(OC)c21	24.0	nt	99.2	nt
Cc1ccc(S(=O)(=O)Nc2cc3c(cc2Cl)n(C)c(=O)c(=O)n3C)cc1	nt	6.1%[46.1 µM]	nt	1.3%[46.1 µM]
O=C(N/N=C\c1cccc(Cl)c1)c1n[nH]c2c1CCCC2	58.6*	?	78.4*	?
COC(=O)c1ccccc1NC(=O)/C=C/c1cc(OC)c(OC)c(OC)c1	-1.8	?	-10.2	?
COc1ccc(C)cc1NC(=O)COC(C)=O	2.0	?	19.6	2.0%
Cc1ccc(NC(=O)CSc2nnc3ccccn23)cc1	14.9	nt	72.1*	nt
COC(=O)c1cccc(NC(=O)CSCc2ccccc2)c1	19.0*	nt	16.2	nt

Screening data from PubChem BioAssay.
